Test results published in PubChem BioAssay (EPA / NIEHS).
The source made the active and inactive calls. How the source made its calls: active means hit-call score of the fitted dose curve at least 0.9, where 1 is the maximum; inactive means score below 0.9.

read-out: Apoptosis regulator Bcl-2 (Homo sapiens) (UniProt P10415); experiment: LTEA_HepaRG_BCL2: Life Technologies and Expression Analysis (LTEA) Assay for Bcl-2 gene using HepaRG (AID 2283475); conditions: mRNA level, 48 h; actives raise or lower the signal;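 further: BCL2 transcript by TaqMan qRT-PCR normalised to ACTB GAPDH and POLR2A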
Protocol: LTEA_HepaRG is a cell based, multiplexed-readout assay that uses HepaRG, a human liver cell line, with measurements taken at 48 hours after chemical dosing on a 96-well plate.LTEA_HepaRG_BCL2 is one of 102 assay component(s) measured in the LTEA HepaRG cell culture assay. It is a marker of Cell proliferation, survival, death.Data from the assay component LTEA_HepaRG_BCL2 was analyzed into 1 endpoint. This assay endpoint, LTEA_HepaRG_BCL2, was analyzed with bidirectional fitting relative to DMSO as the negative control and baseline of activity. Using a type of inducible reporter, measures of mRNA induction for gain or loss-of-signal activity can be used to understand regulation of transcription factor activity. To generalize the intended target to other relatable targets, this assay endpoint is annotated to the cell cycle intended target family, where the subfamily is Cell proliferation, survival, death.
A total of 1060 chemcials from the ToxCast library were tested in eight-point concentration-response experiments. Cell culture and cytotoxicity assays were conducted at Thermo Fisher Scientific's Custom Services facility (Madison, WI). A single lot of human HepaRG cells (Thermo Fisher Scientific, Frederick, MD) was used for the cell culture experiments. 96-well format collagen type I coated plates of human HepaRG cells were prepared using established methods. Briefly, cryopreserved HepaRG cells were thawed, plated at a density of approximately 100,000 cells/well in HepaRG Thaw, Plate, and General Purpose media (HPRG770, Thermo Fisher Scientific), and incubated for 48 hours. 0.5% DMSO was selected as vehicle control to balance the requisite need of DMSO in HepaRG cultures to maintain differentiation (for example, baseline metabolism, proportions of hepatocytes vs. cholangiocytes), while enabling further hepatic receptor pathway activation (for example, PXR and CAR) in response to chemical exposure. 48 hours after plating, the culture medium was replaced with HepaRG Serum-Free Incudtion Media. Cells were exposed to each test chemical in duplicate and maintained in CO2 incubators for another 48 hours. Chemical plates were thawed to room temperature and 200x concentrations of treatment groups were prepared. 8-point conentration-reponse curves were made with the highest exposure at 100 uM, followed by half-log dilutions, all in 0.5% DMSO. Each test plate contained variouse controls, induction positive controls (1mM phenobarbital), cytotoxicity positive controls ([…] aflatoxin B1), vehicle controls (0.5% DMSO), and total lysis controls (0.5% DMSO). Cell morphology images were taken using an Essen IncuCyte FLR automated microscope, with six 96-well plates imaged in about 24 minutes. Images were captured and exported and JPEG files. Spent culture media was transfered to black-well plates for the LDH assay, and remaining media was sorted at -80 C for later use. Cells were treated with RLT buffer and frozen until shipped for gene expression analysis. Total RNA was isolated from the cell suspension in 75 uL of Buffer RLT (Qiagen, Germantown, MD 20874) by Quintiles/Expression Analysis (Durham, NC) using a custom isolation procedure. Total RNA from each plate well was transferred to a preamplification plate. Fluidigm's 96.96 Dynamic ArrayTM (Fluidigm, Amsterdam, the Netherlands) technology was used for gene expression analyses by quantitative reverse transcription polymerase chain reaction (qRT-PCR, performed by Quintiles/Expression Analysis, Durham, NC)89. Standard TaqManTM Assays (Applied Biosystems/ThermoFisher Scientific, Foster City, CA) were used to assess the expression of 93 genes selected based on their selectivity and sensitivity to important hepatic receptors known to be modulated by environmental chemicals; importance in human hepatocyte functionality; and hepatotoxicity. […]

Apoptosis regulator Bcl-2 (Homo sapiens), sequence (P10415 whole entry, looked up): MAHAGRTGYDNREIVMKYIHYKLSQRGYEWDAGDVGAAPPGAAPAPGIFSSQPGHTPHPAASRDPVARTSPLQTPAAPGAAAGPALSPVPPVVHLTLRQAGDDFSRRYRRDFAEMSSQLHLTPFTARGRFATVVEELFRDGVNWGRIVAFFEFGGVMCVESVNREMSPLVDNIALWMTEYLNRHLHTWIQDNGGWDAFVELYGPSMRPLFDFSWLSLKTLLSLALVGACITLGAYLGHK

SMILES	outcome
NCCOCCOCCN	inactive
Cc1ccc(-c2cc(C(F)(F)F)nn2-c2ccc(S(N)(=O)=O)cc2)cc1	inactive
Cc1ccc(C(C)(C)C)c(O)c1	inactive
CC(=O)OCC(COC(C)=O)OC(C)=O	inactive
NC(=Nc1ccccc1)Nc1ccccc1	inactive
CCCCC(CC)COP(=O)(OCC(CC)CCCC)OCC(CC)CCCC (stereo not given)	inactive
CCN(CC)CCOc1ccc(C(=C(Cl)c2ccccc2)c2ccccc2)cc1	inactive
CC(C)COC(=O)CCCCC(=O)OCC(C)C	inactive
COC(=O)CCCC(=O)OC	inactive
Oc1ccccc1O	inactive
O=C1CCCCC1	inactive
N[C@@H](Cc1c[nH]c2ccccc12)C(=O)O	inactive
C/C=C/c1ccc(OC)cc1	inactive
CCCCCCCCCCCCCCOS(=O)(=O)O	inactive
Cc1cc(Cc2ccc(N)c(C)c2)ccc1N	inactive
COc1ccc(OC(F)(F)F)cc1CN[C@H]1CCCN[C@H]1c1ccccc1	inactive
CC(=O)CC(c1ccccc1)c1c(O)c2ccccc2oc1=O (stereo not given)	inactive
CCCCCCCCCCCCCCCCO	inactive
O=Cc1ccccc1C=O	inactive
CCCCc1nc2cccnc2n1Cc1ccc(-c2ccccc2-c2nnn[nH]2)cc1	inactive

SMILES	outcome
CC(=O)[C@@]1(O)CC[C@H]2[C@@H]3CCC4=CC(=O)CC[C@]4(C)[C@H]3CC[C@@]21C	inactive
CC(=O)OC1CC(C)OC(C)O1 (stereo not given)	inactive
c1ccc2occc2c1	inactive
O=C(O)CC(O)(CC(=O)O)C(=O)O	inactive
CCC(C)N(C)C(=O)c1cc2ccccc2c(-c2ccccc2Cl)n1 (stereo not given)	inactive
O=C(NS(=O)(=O)/C=C/c1cccs1)c1ccc(F)cc1Br	inactive
CCCC(=O)O	inactive
CN(C)CCCN(C)CCCN(C)C	inactive
CN(C)C(=O)NC1(c2ccccc2)CCN(CC[C@@]2(c3ccc(F)c(F)c3)CN(C(=O)c3ccccc3)CCO2)CC1	inactive
Cn1cnc2c1c(=O)[nH]c(=O)n2C	inactive
CC(N)=O	inactive
CCCCOC(=O)CCCCC(=O)OCCCC	inactive
CSc1ccc(Oc2ccc(S(N)(=O)=O)cc2CN(C)C)cc1C	inactive
C=CCCCCCCCCCCCC	inactive
CO[C@@H]1COCC[C@@H]1N[C@@H]1CC[C@@](C(=O)N2CCc3ncc(C(F)(F)F)cc3C2)(C(C)C)C1	inactive
O=C(N[C@@H](c1ccccc1)[C@@H]1CCCCN1)c1cccc(C(F)(F)F)c1Cl	inactive
O=C(Oc1ccccc1)c1cccc(C(=O)Oc2ccccc2)c1	inactive
CCCCCCCCCC[N+](C)(C)[O-]	inactive
Nc1nc(=S)c2[nH]cnc2[nH]1	inactive
Cc1cc(SC2=C(O)C[C@@](CCc3ccc(N)cc3)(C(C)C)OC2=O)c(C(C)(C)C)cc1CO	inactive
